Unmarked numbers belong to inactive results. Records with an inconclusive call do not appear. A call without a number means that no potency is given here. Activity calls are given as the source filed them. Calls come from the whole dose curve; as a rule, active = well fitted curve in the direction sought with a large enough effect; inconclusive = small, poorly fitted or top-dose-only effect, or another doubt; inactive = no such curve, though single readings can be large; an effect the other way counts as inactive or inconclusive.

The test system of assay [1] is Nanoluciferase (engineered Oplophorus gracilirostris luciferase). The assay is described as follows: Primary Nanoluciferase (NLuc) qHTS assay for identification of artifact compounds. (AID 1845222).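 Note: NLuc secreted into diluted conditioned medium of S16 cells; series mostly up to about 54 µM.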 A digest of the protocol: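 NLuc from S16 cell medium (1:55) plus test compounds, 15 min, room temperature. Luminescence after Nano-Glo (1:100) addition, 5 min.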
(In general: Quantitative high-throughput screening tests each substance at several concentrations.)

The nature of assay [2]: Primary redox qHTS assay for identification of artifact compounds. (AID 1845223). A digest of the protocol:
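Redox-cycling detection via DTT (250 uM final) oxidation coupled to Amplex Red (25 uM)/HRP (250 mU/mL) in HBSS. 15 min preincubation plus 30 min after DTT, room temperature. Ex/Em 525/598 nm; 4-parameter Hill fit against DMSO and 10 uM DA3003.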

`Cc1ncc(NC(=O)c2ccc(CN3CCN(C)CC3)c(C(F)(F)F)c2)cc1Nc1nccc(-c2cccnc2)n1`: the Potency result in assay [1] was “inactive”.
Still for that read-out and setting: next, `CC1(C)CC=C(C#Cc2ccccc2)c2cc(/C=C/c3ccc(C(=O)O)cc3)ccc21`: “inactive”; `CCC(C)/C=C(C)/C=C/C1=CC2=CC(=O)C(C)(O)C(OC(C)=O)C2CO1` (stereo not given): “inactive”.
As for `C[C@@H]1O[C@@H](O[C@H]2[C@H](O[C@H]3[C@H](O[C@H]4CC[C@@]5(C)C(CC[C@]6(C)C5CC=C5[C@@H]7CC(C)(C)CC(=O)[C@]7(C)CC[C@]56C)[C@@]4(C)CO)O[C@H](C(=O)O)[C@@H](O)[C@@H]3O)O[C@H](CO)[C@H](O)[C@@H]2O)[C@H](O)[C@H](O)[C@H]1O` (stereo not given in full), the activity, negative = inhibition in assay [1] is -0.78% [at 11.6 µM].
Still for that read-out and setting: next, `CC1(C)CC[C@]2(C(=O)O[C@@H]3O[C@H](CO[C@@H]4O[C@H](CO)[C@@H](O)[C@H](O)[C@H]4O)[C@@H](O)[C@H](O[C@@H]4O[C@H](CO)[C@@H](O)[C@H](O)[C@H]4O)[C@H]3O)[C@H](O)C[C@]3(C)C(=CCC4[C@@]5(C)CC[C@H](O[C@@H]6OC[C@@H](O)[C@H](O)[C@H]6O)[C@@](C)(C(=O)O)C5CC[C@]43C)[C@@H]2C1` (stereo not given in full): -3.16% [at 11.6 µM].
On to `CC(C)=CCC[C@](C)(O[C@@H]1O[C@H](CO[C@@H]2O[C@@H](CO)[C@H](O)[C@H]2O)[C@@H](O)[C@H](O)[C@H]1O)[C@H]1CC[C@]2(C)[C@@H]1[C@H](O)C[C@@H]1[C@@]3(C)CC[C@H](O[C@@H]4O[C@H](CO)[C@@H](O)[C@H](O)[C@H]4O[C@@H]4O[C@H](CO)[C@@H](O)[C@H](O)[C@H]4O)C(C)(C)[C@@H]3CC[C@]12C`, for which the Potency result in assay [1] was “inactive”.
Turning to `CC(=O)O[C@@H](C[C@@H]1C=C(C)C(=O)O1)[C@H](C)[C@H]1CCC2[C@@]3(C)CC[C@H](O[C@@H]4O[C@H](CO)[C@@H](O)[C@H](O)[C@H]4O[C@@H]4O[C@@H](C)[C@H](O)[C@@H](O)[C@H]4O)C(C)(C)C3CC[C@@]2(C)[C@@]12COC(=O)C2` (stereo not given in full), the activity, negative = inhibition in assay [1] is -4.12% [at 11.6 µM].
Regarding `C=C1C(OC(C)=O)C(=O)C2C(C)(C)C(O)CCC2(C)C1CC(OC(C)=O)/C(C)=C/COC(C)=O` (stereo not given), the Potency entry in assay [1] was “inactive”.
The same measure, in the same setting: with `COC(=O)C(CC1(O)c2ccccc2N2C(=O)C(CC(C)C)NC21)n1cnc2ccccc2c1=O` (stereo not given) the entry was “inactive”.
Same read-out and setting: next, `COc1c2c(c(C)c3c1C(=O)OC3)OC1(C)CC(O)C34OC(OC)(CC(O)C3(C)C1C2)OC4(C)C` (stereo not given): “inactive”.
Turning to `COc1cc(C)c(C(=O)NC2C(C)OC(OC3CCC(C)C4C3C=C(C)C3/C(C)=C\CC/C(C)=C/C5(C)C=C(C(=O)O)C(C)CC56OC(=O)/C(=C(\O)C34C)C6=O)C(O)C2(C)O)c(O)c1` (stereo not given), the activity, negative = inhibition in assay [1] is 4.93% [at 11.6 µM].
On to `CC1(C)OC(=O)CC(O)C2(C)C1CC(=O)C1(C)C2C(O)CC2(C)C(c3ccoc3)OC(=O)C3OC321` (stereo not given), for which the Potency result in assay [1] is “inactive”.
With `C[C@@H]1O[C@@H](O[C@H]2[C@H](O)[C@@H](O)[C@H](OC(=O)[C@]34CCC(C)(C)C[C@H]3C3=CCC5[C@@]6(C)CC[C@H](O[C@@H]7O[C@H](C(=O)O)[C@@H](O)[C@H](O)[C@H]7O)C(C)(C)C6CC[C@@]5(C)[C@]3(C)CC4)O[C@@H]2CO)[C@H](O)[C@H](O)[C@H]1O` (stereo not given in full), the activity, negative = inhibition in assay [1] is -3.67% [at 11.6 µM].
`CNc1nc(C)nc(N[C@H]2CCC[C@@H](C(=O)NCc3ccc(C#N)cc3C(F)(F)F)C2)n1`: the Potency result in assay [1] is “inactive”.
On the same count and under the same terms, with `CCc1nnc(NS(=O)(=O)c2ccc(NC(=S)NC(=O)/C=C/c3ccc(F)cc3)cc2)s1` the entry was “inactive”; with `COc1cnc(-n2cnc(C)n2)c2[nH]cc(C(=O)C(=O)N3CCN(C(=O)c4ccccc4)CC3)c12`, “inactive”.
On the same count and under the same terms, next, `COc1ccc(/C=C/C(=O)O[C@@H]2[C@@H](O)[C@@H](O)[C@H](O[C@H]3[C@@H]4C=CO[C@@H](O[C@@H]5O[C@H](CO)[C@@H](O)[C@H](O)[C@H]5O)[C@@H]4[C@@]4(CO)O[C@@H]34)O[C@H]2C)cc1`: “inactive”.
On the same count and under the same terms, with `COC(=O)C1=CO[C@@H](O[C@@H]2O[C@H](CO)[C@@H](O)[C@H](O)[C@H]2O)/C(=C\CO)[C@@H]1CC(=O)OCCc1ccc(O)cc1` the entry was “inactive”; with `O=C(O)c1cccc(CN2C(=O)/C(=C(\c3ccccc3)c3ccc(Cl)cc3)c3ccccc32)c1`, “inactive”; with `C=C[C@]1(C)C[C@@H](OC(=O)CSC2C[C@H]3CC[C@@H](C2)N3C)[C@]2(C)[C@H](C)CC[C@]3(CCC(=O)[C@H]32)[C@@H](C)[C@@H]1O` (stereo not given in full), “inactive”.
Consider `CC(=O)O[C@@H]1C=C2[C@H](CC[C@@]3(C)[C@@]2(O)CC[C@H]2Cc4c([nH]c5ccccc45)[C@@]23C)O[C@@H]1C(C)(C)O`, for which the Potency result in assay [1] was “inactive”.
The same measure, in the same setting: with `CC(C)C1CCC(CO)=CC1/C=C(\CO)C(=O)OCC1(O)CCC(C(C)C)C2C=C(C(=O)O)COC(=O)C21` (stereo not given) the entry was “inactive”; with `C/C=C/C=C/C=C/C(=O)N(C)C(C(=O)NC(C)C(=O)N1CCCC1C(N)=O)C(C)C` (stereo not given), “inactive”.
As for `C=C1CC[C@]2(C(=O)O[C@@H]3O[C@H](CO)[C@@H](O)[C@H](O)[C@H]3O)CC[C@]3(C)C(=CCC4[C@@]5(C)C[C@H](O)[C@@H](O[C@@H]6O[C@H](C(=O)O)[C@@H](O)[C@H](O)[C@H]6O)[C@](C)(C=O)C5CC[C@]43C)C2C1` (stereo not given in full), in assay [1], the activity, negative = inhibition was 1.82% [at 11.6 µM].
`C/C=C/C1OC2=C(C(=O)OC2(C)O)C(O)C1O` (stereo not given): the Potency result in assay [1] is “inactive”.
Still for that read-out and setting: with `O=C(O)CCc1ccc(NCc2cccc3c2CCCN3CCOc2ccccc2)cc1F` the entry was “inactive”; with `CC1(C)[C@@H]2CC=C(CO[C@@H]3O[C@H](CO[C@@H]4OC[C@H](O)[C@H](O)[C@H]4O)[C@@H](O)[C@H](O)[C@H]3O)[C@H]1C2`, “inactive”; with `C=C1CCC2C(C)(C)CC(=O)CC2(C)C1CCC(C)CCO` (stereo not given), “inactive”.
On the same count and under the same terms, next, `COC(=O)c1cc(OC)cc(OC)c1C(=O)c1c(OC)cc2c(c1O)C1CCC(O)C(C)(O2)O1` (stereo not given): “inactive”.
Turning to `C[C@@H]1CC[C@]2(C(=O)O[C@@H]3O[C@H](CO[C@@H]4O[C@H](CO)[C@@H](O)[C@H](O)[C@H]4O)[C@@H](O)[C@H](O)[C@H]3O)CC[C@]3(C)C(=CCC4[C@@]5(C)CC[C@H](O)[C@](C)(C(=O)O)C5CC[C@]43C)[C@@H]2[C@]1(C)O` (stereo not given in full), the activity, negative = inhibition in assay [1] is 2.17% [at 11.6 µM].
Consider `CC(NC(=O)CC(=O)O)C(=O)Nc1ccccc1C(N)=O` (stereo not given), for which, in assay [1], the Potency entry is “inactive”.
As to `CC(=O)/C=C/C1C(C)CC(O[C@@H]2O[C@H](CO)[C@@H](O)[C@H](O)[C@H]2O)CC1(C)C` (stereo not given in full), the Potency entry in assay [1] and in assay [2] was “inactive” in each case.
`C=C1C(=O)O[C@@H]2C[C@]3(C)[C@@H](CCC(C)=O)[C@@H]3C[C@H]12`: the Potency result in assay [1] and in assay [2] was “inactive” in each case.
For `CC1CCC23COC(=O)C2=CC(O)CC3C1(C)CCc1ccoc1` (stereo not given), the Potency entry in assay [1] and in assay [2] was “inactive” each time.
For the compound `Cc1c(-c2ccc3c(c2)OCO3)oc2ccc(C(O)C(C)O)cc12` (stereo not given), the Potency entry in assay [1] and in assay [2] was “inactive” throughout.
For `CN1CCc2cc(Cl)c(O)cc2[C@@H](c2cccc3c2OCC3)C1`, the Potency entry in assay [1] and in assay [2] was “inactive” throughout.
In the case of `O=S(=O)(O)c1ccc(Nc2ncnc3c2ncn3[C@@H]2O[C@H](CO)[C@@H](O)[C@H]2O)cc1`, the Potency result in assay [1] and in assay [2] was “inactive” in each case.
In the case of `C=C1[C@H](OC(C)=O)[C@H]2[C@@H](OC(=O)c3ccccc3)[C@@H](C)C[C@]2(O)[C@@H](OC(C)=O)[C@H](C)/C=C/C(C)(C)C(=O)[C@H](OC(C)=O)[C@H]1OC(C)=O`, the Potency result in assay [1] and in assay [2] was “inactive” throughout.
Consider `Cc1ccc(C)c(NC(=O)CNS(=O)(=O)c2ccc3[nH]c(=O)oc3c2)c1`, for which the Potency result in assay [1] and in assay [2] was “inactive” in each case.
With `COc1ccc(C2(O)c3c(ccc4c3OC(C)(CCC=C(C)C)C=C4)NC(=O)C2OC)cc1` (stereo not given), the Potency result in assay [1] and in assay [2] was “inactive” each time.
As for `COc1cc(C(CO)CO[C@@H]2O[C@H](CO)[C@@H](O)[C@H](O)[C@H]2O)ccc1O` (stereo not given in full), the Potency entry in assay [1] and in assay [2] was “inactive” in each case.
On to `CC1(C)CC[C@]2(C(=O)O[C@@H]3O[C@H](CO)[C@@H](O)[C@H](O)[C@H]3O)[C@H](O)C[C@]3(C)C(=CCC4[C@@]5(C)CC[C@H](O[C@@H]6OC[C@@H](O)[C@H](O)[C@H]6O)[C@@](C)(C(=O)O)C5CC[C@]43C)[C@@H]2C1` (stereo not given in full), for which the Potency result in assay [1] and in assay [2] was “inactive” throughout.
For the compound `CC(C)[C@](O)(c1ccc2cc(OC(F)F)c(OC(F)F)cc2c1)c1cn[nH]n1`, the Potency entry in assay [1] and in assay [2] was “inactive” in each case.
Turning to `CC(=O)N[C@H](Cc1c[nH]c2ccccc12)C(=O)OCc1cc(C(F)(F)F)cc(C(F)(F)F)c1`, the Potency result in assay [1] and in assay [2] was “inactive” in each case.
With `O=C1C(Cl)=C(N2CCOCC2)C(=O)N1c1ccc(Cl)c(Cl)c1`, the Potency result in assay [1] and in assay [2] was “inactive” each time.
For `C=Cc1ccc(O[C@@H]2O[C@H](CO[C@@H]3O[C@@H](C)[C@H](O)[C@@H](O)[C@H]3O)[C@@H](O)[C@H](O)[C@H]2O)cc1`, the Potency entry in assay [1] and in assay [2] was “inactive” in each case.
Consider `CC(=O)OC/C(=C/C(=O)O)CC[C@@H]1C(C)=CC(=O)[C@@H]2C(C)(C)CCC[C@@]12C`, for which the Potency result in assay [1] and in assay [2] was “inactive” throughout.
On to `C[C@@H]1O[C@@H](O[C@H]2[C@@H]3C=CO[C@@H](O[C@@H]4O[C@H](CO)[C@@H](O)[C@H](O)[C@H]4O)[C@@H]3[C@@]3(CO)O[C@@H]23)[C@H](OC(=O)/C=C/c2ccc(O)cc2)[C@H](O)[C@H]1O`, for which the Potency result in assay [1] and in assay [2] was “inactive” each time.
On to `COc1ccc(C2(O)c3ccccc3NC(=O)C2OC)cc1` (stereo not given), for which the Potency result in assay [1] and in assay [2] was “inactive” in each case.
`COc1cc(C2Oc3c(OC)cc(CCCO)cc3C2CO)ccc1O` (stereo not given): the Potency entry in assay [1] and in assay [2] was “inactive” each time.
In the case of `CC(O)/C=C/C1(O)C(C)C(O)C(O[C@@H]2O[C@H](CO)[C@@H](O)[C@H](O)[C@H]2O)CC1(C)C` (stereo not given in full), the Potency entry in assay [1] and in assay [2] was “inactive” each time.
Regarding `C=C1C(=O)O[C@@H]2/C=C(\C)CC/C=C(\C(=O)O[C@@H]3O[C@H](CO)[C@@H](O)[C@H](O)[C@H]3O)CC[C@@H]12`, the Potency result in assay [1] and in assay [2] was “inactive” throughout.
Turning to `CC(=C\C(C)O)/C=C(\C)C(=O)CC1CC(CC(N)=O)CC(=O)O1` (stereo not given), the Potency entry in assay [1] and in assay [2] was “inactive” in each case.

The record behind these values is PubChem BioAssay (NCATS).
